Test results from the supplement of paper PMC11732987, “Enantioselective OTUD7B fragment discovery through chemoproteomics screening and high-throughput optimisation” (Communications Chemistry, 2025).
Values without a mark were called inactive.

Assays:
Test in all cases: log2 ratio of Biotin-Ahx-Ub-VS probe labelling (fragment/DMSO); higher = less target engagement (more negative = stronger competition), active = hit call of the paper (q ≤ 0.05, log2 ratio ≤ -1)
Details in all cases: compound concentration: 200 uM; treatment time: 3 h
USP19 = molecular target: T1, USP19 (UniProt O94966)
T1 sequence (whole entry): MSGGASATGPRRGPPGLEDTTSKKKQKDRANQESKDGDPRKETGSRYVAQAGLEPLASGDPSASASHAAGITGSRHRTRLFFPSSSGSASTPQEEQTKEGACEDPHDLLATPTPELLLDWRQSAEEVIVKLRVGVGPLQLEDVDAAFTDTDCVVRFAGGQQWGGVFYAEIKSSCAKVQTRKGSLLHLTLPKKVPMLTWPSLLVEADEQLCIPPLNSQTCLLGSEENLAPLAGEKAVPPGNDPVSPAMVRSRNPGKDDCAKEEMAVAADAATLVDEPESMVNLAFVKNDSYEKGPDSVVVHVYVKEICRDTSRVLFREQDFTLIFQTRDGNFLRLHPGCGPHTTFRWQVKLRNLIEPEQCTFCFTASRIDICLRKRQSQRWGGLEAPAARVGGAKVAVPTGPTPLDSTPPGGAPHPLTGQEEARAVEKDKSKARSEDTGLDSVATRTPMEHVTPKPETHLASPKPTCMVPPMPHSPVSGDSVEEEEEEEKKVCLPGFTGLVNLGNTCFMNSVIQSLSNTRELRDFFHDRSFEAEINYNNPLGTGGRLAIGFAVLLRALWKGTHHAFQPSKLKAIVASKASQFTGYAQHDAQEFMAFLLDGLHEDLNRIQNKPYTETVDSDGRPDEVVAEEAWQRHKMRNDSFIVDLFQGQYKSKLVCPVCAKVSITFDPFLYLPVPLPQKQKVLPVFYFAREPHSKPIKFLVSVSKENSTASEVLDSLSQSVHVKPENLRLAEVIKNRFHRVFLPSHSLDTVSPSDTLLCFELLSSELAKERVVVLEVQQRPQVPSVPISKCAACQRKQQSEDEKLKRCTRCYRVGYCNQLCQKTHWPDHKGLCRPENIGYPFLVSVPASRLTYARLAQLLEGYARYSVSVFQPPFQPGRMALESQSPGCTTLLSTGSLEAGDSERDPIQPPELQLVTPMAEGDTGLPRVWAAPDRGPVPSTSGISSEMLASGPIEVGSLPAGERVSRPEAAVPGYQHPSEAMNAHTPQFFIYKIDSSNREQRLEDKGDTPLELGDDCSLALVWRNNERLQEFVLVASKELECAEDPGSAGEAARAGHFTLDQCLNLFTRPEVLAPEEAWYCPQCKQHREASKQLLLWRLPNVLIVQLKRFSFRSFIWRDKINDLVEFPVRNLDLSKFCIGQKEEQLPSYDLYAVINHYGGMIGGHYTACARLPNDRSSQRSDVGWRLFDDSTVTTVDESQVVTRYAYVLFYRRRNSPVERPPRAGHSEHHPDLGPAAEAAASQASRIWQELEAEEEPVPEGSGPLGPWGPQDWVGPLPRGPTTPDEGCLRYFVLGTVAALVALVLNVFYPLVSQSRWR
How it was run: (§1)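 Labelling with Biotin-Ahx-Ub-VS (0.5 µM final, 1 h) followed a 3 h triplicate treatment of HEK293T lysate (495 µg per sample, Tris/CHAPS/IGEPAL buffer with protease inhibitors) with fragment at 200 µM or vehicle. Labelled DUBs were NeutrAvidin-enriched, digested with LysC and trypsin, and run by diaPASEF LC-MS/MS. The values, average log2 fragment/vehicle ratios by unpaired t-test, come from global-median-normalised Spectronaut label-free quantities. Proteins with ≥2 unique peptides were used.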

USP22 = molecular target: T2, USP22 (UniProt Q9UPT9)
T2 sequence (whole entry): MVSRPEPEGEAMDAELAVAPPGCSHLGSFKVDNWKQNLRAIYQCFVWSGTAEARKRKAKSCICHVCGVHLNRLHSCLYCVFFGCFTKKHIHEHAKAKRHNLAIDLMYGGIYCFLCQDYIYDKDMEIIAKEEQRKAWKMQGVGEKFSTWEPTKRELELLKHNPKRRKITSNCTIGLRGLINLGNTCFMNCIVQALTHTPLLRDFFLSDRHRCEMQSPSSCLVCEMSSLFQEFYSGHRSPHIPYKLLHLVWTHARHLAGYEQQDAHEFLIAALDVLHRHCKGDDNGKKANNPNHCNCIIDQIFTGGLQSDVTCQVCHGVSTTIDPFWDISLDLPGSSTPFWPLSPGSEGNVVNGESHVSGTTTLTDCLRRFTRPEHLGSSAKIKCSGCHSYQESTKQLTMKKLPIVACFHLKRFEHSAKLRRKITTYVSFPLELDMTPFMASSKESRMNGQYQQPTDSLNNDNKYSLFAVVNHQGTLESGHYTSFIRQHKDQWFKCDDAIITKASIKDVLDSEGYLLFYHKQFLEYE
How it was run: as §1

USP24 = USP24 (UniProt Q9UPU5)
How it was run: as §1

USP25 = molecular target: T3, USP25 (UniProt Q9UHP3)
T3 sequence (whole entry): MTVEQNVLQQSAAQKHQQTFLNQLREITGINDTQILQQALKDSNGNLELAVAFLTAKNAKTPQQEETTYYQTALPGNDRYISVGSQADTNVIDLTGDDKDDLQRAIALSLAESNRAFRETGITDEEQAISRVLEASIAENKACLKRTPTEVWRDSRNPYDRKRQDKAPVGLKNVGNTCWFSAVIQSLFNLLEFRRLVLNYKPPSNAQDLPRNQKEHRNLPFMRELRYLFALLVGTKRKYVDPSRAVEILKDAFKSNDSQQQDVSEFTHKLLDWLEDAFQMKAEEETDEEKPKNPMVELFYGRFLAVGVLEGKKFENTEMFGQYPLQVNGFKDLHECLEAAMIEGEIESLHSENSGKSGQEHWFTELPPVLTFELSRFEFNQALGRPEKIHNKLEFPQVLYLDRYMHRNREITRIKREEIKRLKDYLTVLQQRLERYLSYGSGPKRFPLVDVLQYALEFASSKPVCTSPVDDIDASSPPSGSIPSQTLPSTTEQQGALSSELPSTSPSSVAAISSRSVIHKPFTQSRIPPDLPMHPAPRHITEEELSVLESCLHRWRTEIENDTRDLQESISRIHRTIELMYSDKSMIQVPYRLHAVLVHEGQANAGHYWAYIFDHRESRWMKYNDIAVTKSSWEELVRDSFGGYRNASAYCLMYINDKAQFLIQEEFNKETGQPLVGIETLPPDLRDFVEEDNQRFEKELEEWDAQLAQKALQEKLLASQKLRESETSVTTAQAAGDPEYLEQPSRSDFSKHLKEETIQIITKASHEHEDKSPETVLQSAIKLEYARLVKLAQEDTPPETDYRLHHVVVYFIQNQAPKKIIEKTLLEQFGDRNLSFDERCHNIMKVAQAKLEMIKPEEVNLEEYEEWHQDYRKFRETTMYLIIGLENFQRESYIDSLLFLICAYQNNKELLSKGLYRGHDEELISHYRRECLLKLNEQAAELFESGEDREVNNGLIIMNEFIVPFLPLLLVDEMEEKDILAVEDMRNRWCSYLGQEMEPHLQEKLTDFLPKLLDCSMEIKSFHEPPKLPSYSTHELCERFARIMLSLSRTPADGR
How it was run: as §1

USP28 = molecular target: T4, USP28 (UniProt Q96RU2)
T4 sequence (whole entry): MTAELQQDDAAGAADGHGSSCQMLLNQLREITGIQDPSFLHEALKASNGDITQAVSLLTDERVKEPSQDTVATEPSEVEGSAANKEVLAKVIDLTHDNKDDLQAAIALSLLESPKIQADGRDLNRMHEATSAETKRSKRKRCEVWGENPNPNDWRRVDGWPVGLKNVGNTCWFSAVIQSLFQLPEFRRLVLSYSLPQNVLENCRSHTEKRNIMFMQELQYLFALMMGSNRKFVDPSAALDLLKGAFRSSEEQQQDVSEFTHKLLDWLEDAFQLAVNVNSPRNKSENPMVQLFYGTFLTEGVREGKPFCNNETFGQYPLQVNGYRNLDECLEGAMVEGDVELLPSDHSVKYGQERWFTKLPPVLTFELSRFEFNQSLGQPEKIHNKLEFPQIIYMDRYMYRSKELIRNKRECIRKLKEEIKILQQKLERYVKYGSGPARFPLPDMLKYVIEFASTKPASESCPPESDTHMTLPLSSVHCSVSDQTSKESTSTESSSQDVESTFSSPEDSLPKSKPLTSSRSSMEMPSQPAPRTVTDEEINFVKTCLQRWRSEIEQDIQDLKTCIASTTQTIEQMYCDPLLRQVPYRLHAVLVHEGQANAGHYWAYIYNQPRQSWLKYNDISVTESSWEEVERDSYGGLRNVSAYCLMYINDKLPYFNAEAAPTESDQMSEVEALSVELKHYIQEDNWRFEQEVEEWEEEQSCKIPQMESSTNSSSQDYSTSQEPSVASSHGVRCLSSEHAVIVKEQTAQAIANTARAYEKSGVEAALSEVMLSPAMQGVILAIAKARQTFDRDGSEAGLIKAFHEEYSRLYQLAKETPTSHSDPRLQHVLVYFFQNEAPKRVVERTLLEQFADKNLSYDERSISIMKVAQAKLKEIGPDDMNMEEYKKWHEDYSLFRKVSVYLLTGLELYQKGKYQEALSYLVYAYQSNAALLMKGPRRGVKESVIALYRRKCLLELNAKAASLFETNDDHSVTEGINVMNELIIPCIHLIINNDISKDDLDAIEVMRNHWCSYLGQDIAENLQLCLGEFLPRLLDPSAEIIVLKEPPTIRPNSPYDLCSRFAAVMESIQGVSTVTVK
How it was run: as §1

USP24, sequence (Q9UPU5 whole entry): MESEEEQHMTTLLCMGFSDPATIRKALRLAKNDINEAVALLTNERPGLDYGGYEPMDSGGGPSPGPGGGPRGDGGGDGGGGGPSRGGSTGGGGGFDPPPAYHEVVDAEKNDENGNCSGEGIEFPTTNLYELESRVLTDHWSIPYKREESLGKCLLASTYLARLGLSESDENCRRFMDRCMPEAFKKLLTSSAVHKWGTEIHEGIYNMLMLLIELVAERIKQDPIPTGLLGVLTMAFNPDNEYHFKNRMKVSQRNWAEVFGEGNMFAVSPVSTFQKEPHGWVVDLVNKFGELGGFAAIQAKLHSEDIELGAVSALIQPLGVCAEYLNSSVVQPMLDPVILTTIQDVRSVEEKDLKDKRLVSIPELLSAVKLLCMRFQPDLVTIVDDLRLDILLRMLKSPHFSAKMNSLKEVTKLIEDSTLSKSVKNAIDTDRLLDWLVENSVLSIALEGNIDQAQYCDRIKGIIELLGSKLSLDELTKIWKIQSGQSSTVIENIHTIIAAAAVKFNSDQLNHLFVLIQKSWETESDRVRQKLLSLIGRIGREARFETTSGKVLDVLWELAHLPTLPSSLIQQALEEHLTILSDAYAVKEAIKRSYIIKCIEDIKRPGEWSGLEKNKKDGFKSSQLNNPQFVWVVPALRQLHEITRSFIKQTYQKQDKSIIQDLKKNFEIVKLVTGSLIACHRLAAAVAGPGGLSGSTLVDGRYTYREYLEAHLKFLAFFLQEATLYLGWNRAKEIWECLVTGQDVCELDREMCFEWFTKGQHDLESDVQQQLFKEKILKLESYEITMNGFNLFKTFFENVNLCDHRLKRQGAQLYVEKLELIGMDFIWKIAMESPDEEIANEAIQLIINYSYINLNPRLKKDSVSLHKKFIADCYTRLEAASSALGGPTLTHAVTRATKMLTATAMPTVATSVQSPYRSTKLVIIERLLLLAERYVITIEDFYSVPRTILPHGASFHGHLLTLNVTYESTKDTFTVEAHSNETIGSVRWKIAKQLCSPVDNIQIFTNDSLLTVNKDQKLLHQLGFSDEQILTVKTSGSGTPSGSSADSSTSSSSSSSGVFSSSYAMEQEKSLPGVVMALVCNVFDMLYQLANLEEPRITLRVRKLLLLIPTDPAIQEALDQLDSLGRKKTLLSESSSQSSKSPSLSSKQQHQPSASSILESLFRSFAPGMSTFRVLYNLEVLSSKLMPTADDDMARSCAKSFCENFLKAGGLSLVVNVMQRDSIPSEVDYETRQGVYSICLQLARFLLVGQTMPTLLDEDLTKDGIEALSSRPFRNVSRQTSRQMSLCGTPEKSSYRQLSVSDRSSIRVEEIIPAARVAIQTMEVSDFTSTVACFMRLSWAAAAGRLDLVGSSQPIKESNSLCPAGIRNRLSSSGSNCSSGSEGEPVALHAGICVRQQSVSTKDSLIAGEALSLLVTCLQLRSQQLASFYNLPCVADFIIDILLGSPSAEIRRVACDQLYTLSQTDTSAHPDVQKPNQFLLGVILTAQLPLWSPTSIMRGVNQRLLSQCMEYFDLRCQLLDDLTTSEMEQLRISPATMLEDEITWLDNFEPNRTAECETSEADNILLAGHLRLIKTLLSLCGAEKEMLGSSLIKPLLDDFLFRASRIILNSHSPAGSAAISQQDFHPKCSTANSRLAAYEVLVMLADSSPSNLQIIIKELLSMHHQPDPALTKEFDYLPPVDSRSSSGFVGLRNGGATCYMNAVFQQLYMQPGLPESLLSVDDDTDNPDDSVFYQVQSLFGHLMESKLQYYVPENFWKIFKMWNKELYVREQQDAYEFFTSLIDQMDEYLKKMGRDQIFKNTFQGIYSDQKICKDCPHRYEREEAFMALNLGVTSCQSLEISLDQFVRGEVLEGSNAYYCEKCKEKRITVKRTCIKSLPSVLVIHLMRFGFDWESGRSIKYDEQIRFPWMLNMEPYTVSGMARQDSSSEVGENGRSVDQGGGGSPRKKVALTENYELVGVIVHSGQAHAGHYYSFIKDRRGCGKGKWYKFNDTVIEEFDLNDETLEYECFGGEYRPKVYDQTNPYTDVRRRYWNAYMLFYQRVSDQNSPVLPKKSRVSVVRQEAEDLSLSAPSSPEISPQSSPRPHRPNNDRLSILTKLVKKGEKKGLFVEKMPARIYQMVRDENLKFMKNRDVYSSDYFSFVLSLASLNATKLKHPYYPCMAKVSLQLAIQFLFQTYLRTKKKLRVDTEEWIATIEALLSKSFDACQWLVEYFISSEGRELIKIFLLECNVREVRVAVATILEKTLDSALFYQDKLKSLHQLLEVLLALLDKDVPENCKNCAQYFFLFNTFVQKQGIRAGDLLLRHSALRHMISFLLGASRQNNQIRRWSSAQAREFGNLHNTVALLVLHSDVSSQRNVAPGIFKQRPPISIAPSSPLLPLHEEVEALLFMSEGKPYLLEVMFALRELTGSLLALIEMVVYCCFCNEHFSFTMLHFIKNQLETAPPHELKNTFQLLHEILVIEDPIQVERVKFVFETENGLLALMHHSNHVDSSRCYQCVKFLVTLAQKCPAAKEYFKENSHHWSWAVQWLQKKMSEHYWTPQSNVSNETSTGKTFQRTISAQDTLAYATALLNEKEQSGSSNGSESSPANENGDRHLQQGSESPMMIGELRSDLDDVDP

Compound: O=C(CCl)N1c2ccccc2NC(=O)C12CCCC2
- log2 ratio of Biotin-Ahx-Ub-VS probe labelling (USP19): -0.0862
- log2 ratio of Biotin-Ahx-Ub-VS probe labelling (USP22): 0.00548
- log2 ratio of Biotin-Ahx-Ub-VS probe labelling (USP24): -2.66 (active)
- log2 ratio of Biotin-Ahx-Ub-VS probe labelling (USP25): -0.252
- log2 ratio of Biotin-Ahx-Ub-VS probe labelling (USP28): -0.397
